Screens: PubChem, several laboratories
Hits are enriched below; roughly 1.5% of the tested compounds scored in any of these assays.
CRFR2-BP ag: agonists of CRF-BP/CRF-R2 complex, primary screen, cell-based, HEK293, calcium dye fluorescence, uHTS; calcium dye fluorescence (FLIPR); percent of saturating CRF peptide response; CRF-binding protein / CRF receptor 2 complex (human); activation, % at 13.2 µM; 350,000 compounds, 0.46% hits;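 active = activation of at least 50%, plus an integration ratio under a set limit after plate pattern correction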;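 also: plate controls were neutral control wells without compound for no effect and CRF at EC100 for full effect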
V-ATPase pHluor: regulators of yeast V-ATPase proton pumping, primary screen, pHLuorin cytosolic pH fluorescence | S. cerevisiae | response, % at 10 µM | 350,000 compounds, 0.37% hits | AID 504577, 2011; in the data active = response mostly above about 7.3%, no sharp cut-off; inactive = mostly below about 5.4%; also: actives read high
CRFR2-BP antag: antagonists of CRF-BP/CRF-R2 complex, primary screen, cell-based, HEK293, calcium dye fluorescence, uHTS; CRF-induced calcium fluorescence; inhibition, % at 11.8 µM; 350,000 compounds, 0.59% hits;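 active = inhibition of the ligand-induced calcium signal above about 50% at the single tested concentration, limit read from the data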
NTR1 agonist: agonists of human NTR1, primary screen, imaging, U2OS cells, beta-arrestin-GFP, high content. activation, % at 20 µM. Neurotensin receptor type 1 (Homo sapiens), P30989. AID 493036, 2011. NTR1-U2OS beta-arrestin-GFP spot imaging, agonist mode. 330,000 compounds, 0.17% hits;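 active = activation at or above 40% of the spot to cytoplasm intensity ratio, with at least 20 cells analyzed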;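 also: 0% = DMSO without peptide and 100% = 100 nM NTR1 peptide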
Target sequence (P30989 whole entry, looked up): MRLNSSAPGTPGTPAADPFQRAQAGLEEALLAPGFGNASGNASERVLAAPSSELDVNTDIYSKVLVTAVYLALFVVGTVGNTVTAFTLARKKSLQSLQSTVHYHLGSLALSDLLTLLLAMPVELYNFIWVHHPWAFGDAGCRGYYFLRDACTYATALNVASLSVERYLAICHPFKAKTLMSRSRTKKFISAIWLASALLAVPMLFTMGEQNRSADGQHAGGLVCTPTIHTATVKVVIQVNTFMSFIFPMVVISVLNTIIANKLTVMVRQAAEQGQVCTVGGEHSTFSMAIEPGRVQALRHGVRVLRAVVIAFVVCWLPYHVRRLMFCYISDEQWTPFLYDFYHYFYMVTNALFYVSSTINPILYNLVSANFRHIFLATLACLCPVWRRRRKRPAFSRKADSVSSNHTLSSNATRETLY
Starred values were filed as active, the others as inactive; x = no result given.

SMILES	CRFR2-BP ag	V-ATPase pHluor	CRFR2-BP antag	NTR1 agonist
COCCCn1c(-c2ccc(OC)cc2)cc(C(=O)NC2CCCCCCC2)c1C	-2.6	1.6	86.2*	8.9
Cc1cc(OC(=O)c2cccs2)c2c3c(c(=O)oc2c1)CCCC3	11.8	0.8	52.5*	10.5
CCOP(=S)(NN(Cc1ccccc1)C(=O)c1ccccc1)OCC	-0.1	1.0	21.4	0.6
C[C@H]1CC[C@@H]2[C@@H](C)[C@H]3[C@H](C[C@H]4[C@@H]5CC=C6C[C@@H](O[C@@H]7O[C@H](CO)[C@H](O)[C@H](O[C@@H]8O[C@H](CO)[C@@H](O)[C@H](O)[C@H]8O)[C@H]7O[C@@H]7O[C@@H](C)[C@H](O)[C@@H](O)[C@H]7O)CC[C@]6(C)[C@H]5CC[C@]34C)N2C1	67.4*	-3.6	-21.7	-3.1
Cc1ccc(N2C(=O)CC(=O)NC2=O)c(C)c1	-1.0	0.4	56.7*	0.4
O=C(C(=O)N1CCOCC1)c1cn(Cc2ccccc2F)c2ccccc12	0.1	3.1	-11.8	0.7
CC(=O)N1CCC(N2CCCC(C(=O)c3cccc(Cl)c3)C2)CC1 (centres undefined)	1.8	-0.2	67.1*	0.7
Cc1ccc(N2C(=O)CC(=O)NC2=O)cc1	1.6	4.5	9.8	2.3
CC1=CC2OC3CC4OC(=O)C=CC=CC(C(C)O)OCC(O)C5(C)OC5C(=O)OCC2(CC1O)C4(C)C31CO1 (centres undefined)	-2.4	-5.9	-7.2	x
O=c1[nH]c(O)c(/C=C2/C=CC(c3cc(Cl)ccc3Cl)=N2)c(=O)[nH]1	102.7*	-1.4	-101.7	46.2*
CCCCCCOc1ccc(CN2CCN(CCO)CC2)cc1	0.6	-1.5	-27.3	-1.4
Oc1c(Br)c(Br)c(Br)c(Br)c1Br	-2.2	-5.6	57.7*	5.8
NC(=O)c1ccc(N=Cc2c(O)n(Cc3ccco3)c(=O)[nH]c2=O)cc1	1.3	2.3	1.5	0.2
CCN(CC)c1ccc(N=Cc2c(O)n(Cc3ccco3)c(=O)[nH]c2=O)cc1	59.9*	-3.4	-48.6	5.6
C[C@@H]1CN([C@H](C)CO)C(=O)c2c(c3ccccc3n2C)-c2ccccc2CO[C@H]1CN(C)Cc1ccc2c(c1)OCCN2C	-0.5	0.0	-14.8	x
COC(=O)C1=C(c2ccc(OCc3ccccc3)cc2)C[C@@H]2CC[C@H]1N2C(=O)NCc1cccc(OC)c1	0.8	11.8	10.2	2.2
CCCCCCCCCCOC(=O)CCN1CC1	8.4	1.1	50.8*	x
O=C1NC(=O)C(=Cc2ccc(-c3ccc(Cl)cc3)o2)C(=O)N1	19.1	5.5	-20.6	40.7*
CN(C(=O)Oc1ccc(C(=O)c2ccc(Cl)cc2)cc1)c1ccccc1	9.4	2.4	50.2*	-0.8
COc1ccc(CCn2c(O)c(C=Nc3ccc(F)cc3)c(=O)[nH]c2=O)cc1OC	4.3	1.0	-11.2	1.8
CCN(CC)c1ccc(/C=N/c2sc3c(c2C#N)C2CCN3CC2)c(O)c1	171.1*	8.3	-159.5	x
c1cc2c(cc1N1CCCCC1)C1CC2CCN1 (centres undefined)	-3.9	-1.2	-25.3	x
Cc1c(C(=O)Nc2ccccc2)cc(-c2ccccc2)n1CCCN1CCOCC1	-0.8	1.8	-16.9	-0.9
CNc1ccc2oc(C[C@H]3O[C@@]4(CC[C@H]3C)O[C@H]([C@H](C)C(=O)c3ccc[nH]3)[C@H](C)C[C@H]4C)nc2c1C(=O)O	211.2*	-1.6	-229.4	-3.8
CCN(CC)c1ccc(N=Cc2c(O)n(CCc3ccc(OC)c(OC)c3)c(=O)[nH]c2=O)cc1	127.4*	-1.7	-115.1	x
SMILES	CRFR2-BP ag	V-ATPase pHluor	CRFR2-BP antag	NTR1 agonist
Cc1nc(N2CCN(Cc3ccc4c(c3)OCO4)CC2)[nH]c(=O)c1C	-2.0	4.2	8.3	0.0
CC(C)OC1CCCC(O)C1CC(=O)O (centres undefined)	0.2	-0.9	8.8	0.1
CN(C)C(=O)Oc1ccc(OC(=O)c2ccccc2)cc1	0.5	0.4	2.6	1.6
CC1=Nc2ccccc2/C1=C/c1c(O)[nH]c(=O)[nH]c1=O	-1.6	-2.7	6.0	-0.1
CCN(CCO)c1ccc(N=Cc2c(O)n(C)c(=S)[nH]c2=O)cc1	87.0*	0.8	-101.5	1.1
O=P(C(c1c[nH]c2ccccc12)N1CCOCC1)(N1CCOCC1)N1CCOCC1 (centres undefined)	-2.0	-2.5	-9.2	1.6
CC(=O)N1N=C2C3CCN(CC3)C2C1c1ccc(C)cc1 (centres undefined)	-3.7	4.7	-19.7	1.6
CCCCCCCCc1ccc(O)cc1	-0.6	27.4*	17.5	6.8
